Test results as given in ChEMBL document CHEMBL1961873, “Compounds: GSK PKIS; Assays: Nanosyn kinase panel” (2012).

What was measured:
[1] = target: T1, Mitogen-activated protein kinase 12 (Homo sapiens) (UniProt P53778); conditions: at 1 µM;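 also: values are averaged p38gamma kinase inhibition readings, compounds tested at 1 µM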
T1 sequence (whole entry): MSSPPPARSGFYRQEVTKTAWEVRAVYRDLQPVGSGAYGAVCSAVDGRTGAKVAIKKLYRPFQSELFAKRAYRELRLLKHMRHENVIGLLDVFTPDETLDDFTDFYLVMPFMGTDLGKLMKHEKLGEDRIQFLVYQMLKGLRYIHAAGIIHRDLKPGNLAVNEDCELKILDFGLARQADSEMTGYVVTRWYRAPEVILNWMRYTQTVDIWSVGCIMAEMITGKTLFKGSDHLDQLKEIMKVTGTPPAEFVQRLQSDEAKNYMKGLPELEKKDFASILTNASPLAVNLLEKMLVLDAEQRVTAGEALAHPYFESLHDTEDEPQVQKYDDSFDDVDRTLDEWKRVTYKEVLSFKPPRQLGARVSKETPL

[2] = target: SRSF protein kinase 1 (Homo sapiens) (UniProt Q96SB4); conditions: at 0.1 µM
SRSF protein kinase 1 (Homo sapiens), sequence (Q96SB4 whole entry, canonical isoform): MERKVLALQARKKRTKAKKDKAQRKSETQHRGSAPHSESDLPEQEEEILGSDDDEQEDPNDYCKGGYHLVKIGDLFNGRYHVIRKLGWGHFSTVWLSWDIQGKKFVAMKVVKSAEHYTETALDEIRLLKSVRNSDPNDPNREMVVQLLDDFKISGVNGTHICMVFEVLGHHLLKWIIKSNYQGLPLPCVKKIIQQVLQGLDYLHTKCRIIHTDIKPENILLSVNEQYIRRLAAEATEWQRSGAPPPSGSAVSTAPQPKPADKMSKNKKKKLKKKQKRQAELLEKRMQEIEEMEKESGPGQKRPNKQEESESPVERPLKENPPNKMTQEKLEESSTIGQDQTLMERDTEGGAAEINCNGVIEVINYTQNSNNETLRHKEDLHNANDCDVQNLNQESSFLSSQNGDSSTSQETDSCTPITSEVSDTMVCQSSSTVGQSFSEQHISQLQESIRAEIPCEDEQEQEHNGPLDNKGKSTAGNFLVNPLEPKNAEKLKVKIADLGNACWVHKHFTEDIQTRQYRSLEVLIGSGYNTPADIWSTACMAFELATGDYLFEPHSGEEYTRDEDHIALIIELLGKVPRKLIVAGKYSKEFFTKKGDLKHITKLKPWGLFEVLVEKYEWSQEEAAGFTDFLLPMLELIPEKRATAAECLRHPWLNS

[3] = target: SRSF protein kinase 1 (Homo sapiens) (UniProt Q96SB4); conditions: at 1 µM
[4] = target: Phosphatidylinositol 4,5-bisphosphate 3-kinase catalytic subunit alpha isoform (Homo sapiens) (UniProt P42336); conditions: at 0.1 µM
Phosphatidylinositol 4,5-bisphosphate 3-kinase catalytic subunit alpha isoform (Homo sapiens), sequence (P42336 whole entry, canonical isoform): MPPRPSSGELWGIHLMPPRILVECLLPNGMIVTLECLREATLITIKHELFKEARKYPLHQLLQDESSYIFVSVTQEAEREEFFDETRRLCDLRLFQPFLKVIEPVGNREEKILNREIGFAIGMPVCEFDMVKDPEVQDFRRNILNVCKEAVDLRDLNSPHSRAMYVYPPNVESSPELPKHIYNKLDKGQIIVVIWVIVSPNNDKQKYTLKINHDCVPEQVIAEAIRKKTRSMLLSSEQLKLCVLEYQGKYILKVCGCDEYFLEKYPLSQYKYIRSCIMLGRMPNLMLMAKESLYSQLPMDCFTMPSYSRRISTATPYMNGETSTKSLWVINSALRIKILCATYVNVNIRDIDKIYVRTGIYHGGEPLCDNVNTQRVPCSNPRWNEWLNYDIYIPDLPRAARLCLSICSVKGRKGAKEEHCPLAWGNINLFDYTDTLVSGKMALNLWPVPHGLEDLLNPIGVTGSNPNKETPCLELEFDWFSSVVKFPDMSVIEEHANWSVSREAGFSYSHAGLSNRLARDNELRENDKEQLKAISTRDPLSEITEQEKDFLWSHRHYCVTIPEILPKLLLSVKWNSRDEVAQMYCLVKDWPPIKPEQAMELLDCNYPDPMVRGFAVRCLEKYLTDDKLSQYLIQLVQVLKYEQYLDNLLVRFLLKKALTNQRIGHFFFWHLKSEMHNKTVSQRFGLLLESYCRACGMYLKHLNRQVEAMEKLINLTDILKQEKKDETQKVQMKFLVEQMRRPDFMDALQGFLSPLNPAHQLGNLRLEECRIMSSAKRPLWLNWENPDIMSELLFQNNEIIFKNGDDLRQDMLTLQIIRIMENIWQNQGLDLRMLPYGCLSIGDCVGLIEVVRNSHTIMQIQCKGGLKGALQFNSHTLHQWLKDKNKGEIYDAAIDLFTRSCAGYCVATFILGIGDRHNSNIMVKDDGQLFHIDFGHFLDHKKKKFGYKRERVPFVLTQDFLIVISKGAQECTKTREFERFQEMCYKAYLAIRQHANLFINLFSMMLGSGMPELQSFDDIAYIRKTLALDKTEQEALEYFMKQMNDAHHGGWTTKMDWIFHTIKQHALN

[5] = target: Phosphatidylinositol 4,5-bisphosphate 3-kinase catalytic subunit alpha isoform (Homo sapiens) (UniProt P42336); conditions: at 1 µM
[6] = target: T2, Phosphatidylinositol 4,5-bisphosphate 3-kinase catalytic subunit delta isoform (Homo sapiens) (UniProt O00329); conditions: at 0.1 µM
T2 sequence (whole entry): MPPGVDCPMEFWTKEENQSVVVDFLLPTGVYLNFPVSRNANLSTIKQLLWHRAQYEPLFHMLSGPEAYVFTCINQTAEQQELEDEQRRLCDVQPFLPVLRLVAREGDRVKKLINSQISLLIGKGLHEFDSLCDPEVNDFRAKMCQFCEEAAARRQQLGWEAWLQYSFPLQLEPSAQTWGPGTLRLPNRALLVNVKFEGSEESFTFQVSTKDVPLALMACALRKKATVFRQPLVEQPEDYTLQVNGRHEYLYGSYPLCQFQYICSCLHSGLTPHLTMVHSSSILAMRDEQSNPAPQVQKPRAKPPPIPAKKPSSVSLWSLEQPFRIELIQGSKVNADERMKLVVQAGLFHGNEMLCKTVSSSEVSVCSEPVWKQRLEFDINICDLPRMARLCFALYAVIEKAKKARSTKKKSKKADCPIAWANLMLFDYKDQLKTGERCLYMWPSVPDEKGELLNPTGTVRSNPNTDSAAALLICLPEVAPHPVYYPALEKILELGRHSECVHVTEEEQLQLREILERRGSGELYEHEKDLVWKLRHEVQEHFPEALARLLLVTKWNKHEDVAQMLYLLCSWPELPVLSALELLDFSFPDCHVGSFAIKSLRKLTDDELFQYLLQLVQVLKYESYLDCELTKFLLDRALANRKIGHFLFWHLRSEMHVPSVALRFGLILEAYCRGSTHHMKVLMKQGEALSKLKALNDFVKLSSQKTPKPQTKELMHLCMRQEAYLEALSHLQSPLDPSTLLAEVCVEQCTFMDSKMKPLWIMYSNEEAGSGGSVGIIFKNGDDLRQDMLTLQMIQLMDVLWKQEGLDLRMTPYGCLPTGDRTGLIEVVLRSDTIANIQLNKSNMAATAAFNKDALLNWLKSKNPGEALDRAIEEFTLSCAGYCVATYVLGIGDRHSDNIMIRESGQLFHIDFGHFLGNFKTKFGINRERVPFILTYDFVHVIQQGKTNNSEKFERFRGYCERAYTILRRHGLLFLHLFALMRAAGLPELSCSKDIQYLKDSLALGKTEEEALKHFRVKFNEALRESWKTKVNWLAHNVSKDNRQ

[7] = target: T2, Phosphatidylinositol 4,5-bisphosphate 3-kinase catalytic subunit delta isoform (Homo sapiens); conditions: at 1 µM
[8] = target: Phosphatidylinositol 4-kinase beta (Homo sapiens) (UniProt Q9UBF8); conditions: at 0.1 µM
Phosphatidylinositol 4-kinase beta (Homo sapiens), sequence (Q9UBF8 2-816 limits assumed): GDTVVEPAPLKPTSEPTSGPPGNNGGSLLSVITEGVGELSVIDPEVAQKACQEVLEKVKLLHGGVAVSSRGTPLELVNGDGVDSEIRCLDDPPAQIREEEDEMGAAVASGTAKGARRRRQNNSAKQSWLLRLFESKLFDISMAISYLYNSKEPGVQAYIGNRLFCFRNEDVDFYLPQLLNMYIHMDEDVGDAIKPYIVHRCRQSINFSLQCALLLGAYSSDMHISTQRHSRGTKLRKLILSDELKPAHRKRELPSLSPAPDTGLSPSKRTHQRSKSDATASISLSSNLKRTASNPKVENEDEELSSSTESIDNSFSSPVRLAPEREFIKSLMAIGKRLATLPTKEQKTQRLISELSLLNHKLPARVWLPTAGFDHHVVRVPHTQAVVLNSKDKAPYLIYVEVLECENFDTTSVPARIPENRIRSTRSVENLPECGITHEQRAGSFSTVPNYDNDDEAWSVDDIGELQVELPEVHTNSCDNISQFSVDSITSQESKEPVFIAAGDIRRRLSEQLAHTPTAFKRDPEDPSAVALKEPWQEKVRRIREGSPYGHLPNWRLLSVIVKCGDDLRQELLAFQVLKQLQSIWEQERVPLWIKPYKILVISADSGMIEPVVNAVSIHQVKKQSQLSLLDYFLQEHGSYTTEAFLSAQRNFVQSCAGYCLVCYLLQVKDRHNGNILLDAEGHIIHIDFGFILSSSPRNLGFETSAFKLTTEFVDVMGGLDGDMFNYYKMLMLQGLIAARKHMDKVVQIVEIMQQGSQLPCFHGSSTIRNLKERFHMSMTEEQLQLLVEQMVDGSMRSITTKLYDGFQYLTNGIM

[9] = target: Phosphatidylinositol 4-kinase beta (Homo sapiens) (UniProt Q9UBF8); conditions: at 1 µM
[10] = target: Sphingosine kinase 1 (Homo sapiens) (UniProt Q9NYA1); conditions: at 0.1 µM
Sphingosine kinase 1 (Homo sapiens), sequence (Q9NYA1 whole entry): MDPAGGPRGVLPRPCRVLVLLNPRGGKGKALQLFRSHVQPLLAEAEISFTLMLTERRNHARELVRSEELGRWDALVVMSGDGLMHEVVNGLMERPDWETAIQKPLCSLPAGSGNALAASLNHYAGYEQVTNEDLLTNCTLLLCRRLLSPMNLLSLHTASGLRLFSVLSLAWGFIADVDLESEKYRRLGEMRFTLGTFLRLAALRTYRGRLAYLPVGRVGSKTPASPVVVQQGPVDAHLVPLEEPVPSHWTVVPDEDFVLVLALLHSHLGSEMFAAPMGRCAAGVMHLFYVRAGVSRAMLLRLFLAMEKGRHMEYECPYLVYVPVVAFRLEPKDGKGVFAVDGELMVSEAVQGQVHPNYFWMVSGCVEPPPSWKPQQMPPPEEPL

[11] = target: Sphingosine kinase 1 (Homo sapiens) (UniProt Q9NYA1); conditions: at 1 µM
[12] = target: T3, Sphingosine kinase 2 (Homo sapiens) (UniProt Q9NRA0); conditions: at 0.1 µM
T3 sequence (whole entry): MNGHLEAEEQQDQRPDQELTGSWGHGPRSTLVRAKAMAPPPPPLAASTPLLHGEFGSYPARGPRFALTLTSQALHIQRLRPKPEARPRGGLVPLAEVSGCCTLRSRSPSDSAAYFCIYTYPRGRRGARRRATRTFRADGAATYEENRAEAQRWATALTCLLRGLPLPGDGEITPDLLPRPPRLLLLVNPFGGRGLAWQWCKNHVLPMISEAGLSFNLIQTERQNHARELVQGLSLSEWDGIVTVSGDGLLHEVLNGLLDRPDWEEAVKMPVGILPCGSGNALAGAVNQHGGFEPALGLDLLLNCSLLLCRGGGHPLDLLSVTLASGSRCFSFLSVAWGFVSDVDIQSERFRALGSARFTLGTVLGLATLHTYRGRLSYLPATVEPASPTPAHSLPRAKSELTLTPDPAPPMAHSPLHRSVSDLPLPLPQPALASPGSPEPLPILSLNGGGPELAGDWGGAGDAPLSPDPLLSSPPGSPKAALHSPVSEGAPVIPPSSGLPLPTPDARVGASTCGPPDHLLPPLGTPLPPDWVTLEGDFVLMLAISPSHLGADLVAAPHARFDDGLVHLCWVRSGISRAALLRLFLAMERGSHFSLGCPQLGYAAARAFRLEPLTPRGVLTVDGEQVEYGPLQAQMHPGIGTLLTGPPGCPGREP

[13] = target: T3, Sphingosine kinase 2 (Homo sapiens); conditions: at 1 µM
[14] = target: Casein kinase II subunit alpha (Homo sapiens) (UniProt P68400); conditions: at 0.1 µM
Casein kinase II subunit alpha (Homo sapiens), sequence (P68400 whole entry, looked up): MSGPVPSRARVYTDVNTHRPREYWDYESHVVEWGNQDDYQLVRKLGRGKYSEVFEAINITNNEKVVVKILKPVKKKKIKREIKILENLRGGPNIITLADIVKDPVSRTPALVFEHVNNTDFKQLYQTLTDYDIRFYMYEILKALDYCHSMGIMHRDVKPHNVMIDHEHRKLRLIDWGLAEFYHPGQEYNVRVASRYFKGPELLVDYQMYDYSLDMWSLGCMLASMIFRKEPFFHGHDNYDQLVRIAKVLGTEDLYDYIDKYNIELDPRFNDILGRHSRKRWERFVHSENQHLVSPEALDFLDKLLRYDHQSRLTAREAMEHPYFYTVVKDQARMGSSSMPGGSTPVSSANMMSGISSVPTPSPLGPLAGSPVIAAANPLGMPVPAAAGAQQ

[15] = target: Casein kinase II subunit alpha (Homo sapiens) (UniProt P68400); conditions: at 1 µM
[16] = target: T4, Inhibitor of nuclear factor kappa-B kinase subunit alpha (Homo sapiens) (UniProt O15111); conditions: at 0.1 µM
T4 sequence (whole entry): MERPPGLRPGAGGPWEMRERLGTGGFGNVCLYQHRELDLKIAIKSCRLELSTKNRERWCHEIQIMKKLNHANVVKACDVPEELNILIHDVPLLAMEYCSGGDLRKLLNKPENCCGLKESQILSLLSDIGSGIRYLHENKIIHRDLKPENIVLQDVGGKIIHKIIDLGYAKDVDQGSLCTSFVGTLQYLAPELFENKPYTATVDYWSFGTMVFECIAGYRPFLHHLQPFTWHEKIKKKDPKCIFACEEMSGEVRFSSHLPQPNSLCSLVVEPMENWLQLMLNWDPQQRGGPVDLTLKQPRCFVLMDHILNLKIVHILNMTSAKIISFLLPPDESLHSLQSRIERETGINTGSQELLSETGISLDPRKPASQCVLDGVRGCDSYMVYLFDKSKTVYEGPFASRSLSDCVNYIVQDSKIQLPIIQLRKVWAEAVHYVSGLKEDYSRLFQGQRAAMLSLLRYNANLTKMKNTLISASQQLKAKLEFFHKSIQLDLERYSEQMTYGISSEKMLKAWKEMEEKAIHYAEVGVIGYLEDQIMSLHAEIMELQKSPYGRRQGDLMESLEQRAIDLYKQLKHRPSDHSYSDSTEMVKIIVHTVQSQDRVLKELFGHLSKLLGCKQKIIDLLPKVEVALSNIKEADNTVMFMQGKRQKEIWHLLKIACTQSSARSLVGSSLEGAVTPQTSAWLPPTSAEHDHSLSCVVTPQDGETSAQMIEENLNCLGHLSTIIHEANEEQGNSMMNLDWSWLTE

[17] = target: T4, Inhibitor of nuclear factor kappa-B kinase subunit alpha (Homo sapiens); conditions: at 1 µM
[18] = target: T5, Inhibitor of nuclear factor kappa-B kinase subunit beta (Homo sapiens) (UniProt O14920); conditions: at 0.1 µM
T5 sequence (whole entry): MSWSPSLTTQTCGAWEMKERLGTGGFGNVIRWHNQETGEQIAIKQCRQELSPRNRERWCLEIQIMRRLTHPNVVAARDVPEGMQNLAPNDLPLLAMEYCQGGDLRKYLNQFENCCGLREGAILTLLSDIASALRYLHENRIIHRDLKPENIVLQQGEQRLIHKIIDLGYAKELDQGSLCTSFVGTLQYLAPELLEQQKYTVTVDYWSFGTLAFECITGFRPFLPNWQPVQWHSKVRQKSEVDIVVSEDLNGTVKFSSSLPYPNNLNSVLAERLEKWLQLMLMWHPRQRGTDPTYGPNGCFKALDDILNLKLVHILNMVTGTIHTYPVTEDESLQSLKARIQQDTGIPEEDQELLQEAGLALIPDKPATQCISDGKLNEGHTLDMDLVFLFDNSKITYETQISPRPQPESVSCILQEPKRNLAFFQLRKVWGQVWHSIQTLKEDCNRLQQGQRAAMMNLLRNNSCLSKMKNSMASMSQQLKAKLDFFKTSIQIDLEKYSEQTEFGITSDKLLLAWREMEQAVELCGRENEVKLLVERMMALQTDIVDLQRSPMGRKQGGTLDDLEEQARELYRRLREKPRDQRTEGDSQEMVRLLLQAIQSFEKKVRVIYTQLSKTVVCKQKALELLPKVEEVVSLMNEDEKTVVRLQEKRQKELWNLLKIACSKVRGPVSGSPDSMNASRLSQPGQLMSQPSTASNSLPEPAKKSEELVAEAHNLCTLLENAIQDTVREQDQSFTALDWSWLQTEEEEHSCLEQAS

[19] = target: T5, Inhibitor of nuclear factor kappa-B kinase subunit beta (Homo sapiens); conditions: at 1 µM
[20] = target: T6, Inhibitor of nuclear factor kappa-B kinase subunit epsilon (Homo sapiens) (UniProt Q14164); conditions: at 0.1 µM;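 also: mean inhibition of IKKε reported, from the GSK PKIS dataset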
T6 sequence (whole entry): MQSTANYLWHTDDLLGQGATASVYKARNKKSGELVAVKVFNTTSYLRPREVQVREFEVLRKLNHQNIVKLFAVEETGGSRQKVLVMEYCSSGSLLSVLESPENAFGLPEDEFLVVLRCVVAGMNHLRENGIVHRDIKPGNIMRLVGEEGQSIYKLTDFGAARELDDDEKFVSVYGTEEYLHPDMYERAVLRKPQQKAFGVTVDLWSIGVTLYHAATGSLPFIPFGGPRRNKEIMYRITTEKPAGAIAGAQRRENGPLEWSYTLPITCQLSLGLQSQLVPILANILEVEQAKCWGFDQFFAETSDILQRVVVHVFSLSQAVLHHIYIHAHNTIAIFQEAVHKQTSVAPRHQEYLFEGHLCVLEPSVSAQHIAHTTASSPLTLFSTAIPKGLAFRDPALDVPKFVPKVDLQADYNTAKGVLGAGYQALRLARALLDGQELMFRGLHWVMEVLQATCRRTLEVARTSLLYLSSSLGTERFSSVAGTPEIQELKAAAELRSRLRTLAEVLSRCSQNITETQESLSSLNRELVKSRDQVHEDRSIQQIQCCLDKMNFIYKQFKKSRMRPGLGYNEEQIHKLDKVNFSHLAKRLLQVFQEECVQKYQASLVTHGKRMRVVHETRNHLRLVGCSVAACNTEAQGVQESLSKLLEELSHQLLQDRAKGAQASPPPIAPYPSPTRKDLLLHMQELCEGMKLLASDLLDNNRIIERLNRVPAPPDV

SMILES	inhibition [1]	inhibition [2]	inhibition [3]	inhibition [4]	inhibition [5]	inhibition [6]	inhibition [7]	inhibition [8]	inhibition [9]	inhibition [10]	inhibition [11]	inhibition [12]	inhibition [13]	inhibition [14]	inhibition [15]	inhibition [16]	inhibition [17]	inhibition [18]	inhibition [19]	inhibition [20]
Cc1nc(-c2ccccc2)n2nc(NCCCN3CCOCC3)ncc12	2.42%	-2.28%	-2.05%	1.91%	1.2%	-0.22%	0.85%	4.37%	0.1%	0.59%	-2.26%	-1.13%	-0.14%	13.3%	6.84%	-0.66%	5.55%	2.75%	4.98%	4.87%
Cc1ccc2c(-c3ccnc(Nc4cccc(C(F)(F)F)c4)n3)c(-c3ccccc3)nn2n1	5.59%	-3.32%	-2.03%	3.95%	5.13%	0.26%	2%	0.44%	-2.31%	0.67%	-0.04%	0%	0%	1.2%	3.98%	1.79%	5.16%	4.63%	8.3%	7.46%
c1ccc(Cc2nc3ccc(Nc4ncnc5ccccc45)cc3[nH]2)cc1	0.6%	-1.1%	1.41%	3.03%	4.64%	1.66%	0.62%	-0.98%	-1.72%	1.07%	-0.48%	0.11%	-0.64%	3.02%	9.95%	-0.9%	6.86%	5.53%	8.45%	5.38%
NS(=O)(=O)c1cccc(Nc2cc(-c3ccc(F)cc3)n[nH]2)c1	1.49%	-1.05%	3.13%	1.31%	3.66%	-0.13%	0.5%	2.18%	0.88%	0.58%	-0.2%	0.87%	-0.06%	5.22%	13.6%	4.35%	11.3%	5.51%	4.5%	8.55%
COc1cc2ncnc(Nc3ccc4c(cnn4Cc4ccccc4)c3)c2cc1OC	3.71%	-4.03%	-2.33%	1.81%	2.38%	0.53%	1.87%	1.81%	4.03%	0.61%	2.19%	0.07%	0.14%	-5.08%	4.31%	2.23%	8.23%	3.63%	3.81%	2.69%
NC(=O)c1sc(-n2cnc3ccccc32)cc1OCc1ccccc1Br	5.59%	-3.49%	-2.38%	4.02%	4.31%	2.31%	4.24%	0.67%	-1.28%	1.25%	-0.07%	1.77%	0%	5.03%	5.76%	4.61%	7.53%	4.02%	5.66%	8.4%
